The source of these data is PubChem BioAssay (NCATS).

The subject of one experiment is Tov-21-G. The experiment can be described thus: Primary qHTS to identify gynecologic anti-cancer compounds using libraries of approved drugs and bioactive compounds (AID 1345084). Also: nearly all actives have a fitted effect of over 55% in size. The note with it: Gynecologic cancer cell panel viability, ATPlite luminescence, 48 h; series mostly up to 57.5 µM. In a few lines:
(§1)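 Cells, 1,000 per well, plated 16 h, then exposed 48 h at 37 C to compounds. Viability by ATPlite luminescence after 15 min at room temperature.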
On the technique in general: qHTS replaces the single test concentration by a dilution series.

Another experiment concerns Tov112D. The experiment is described as above. The note with it: Gynecologic cancer cell panel viability, ATPlite luminescence, 48 h; series mostly up to 57.5 µM. In a few lines: as §1
On the technique in general: In ATP-based viability assays light output follows the ATP content of the culture.

Results filed as inconclusive are left out. A call without a number means that no potency is given here. Active and inactive are the calls of the source. Calls follow the shape of the dose curve; as a rule, active = well fitted cell-killing curve with a large enough effect; inconclusive = small, poorly fitted or top-dose-only effect, or effect the other way; inactive = flat fitted curve, though single readings scatter.
Potency is read from the fitted curve at half-maximal effect.

Turning to `O=c1ccc2ccc(OCCCCN3CCN(c4cccc5sccc45)CC3)cc2[nH]1`, the Potency result with Tov-21-G and in the experiment on Tov112D was “inactive” in each case.
For the compound `O=S(=O)(Cc1ccccc1)Nc1ccc(-c2ccc3c(cnn3-c3ccc(F)cc3)c2)c(C(F)(F)F)c1`, the Potency entry in the experiment on Tov-21-G and in the experiment on Tov112D was “inactive” each time.
For `CCOc1cn(-c2ccc(F)cc2C)nc1C(=O)Nc1ccc(Oc2ccnc3cc(OC)c(OC)cc23)c(F)c1`, the Potency entry in the experiment with Tov-21-G and in the experiment with Tov112D was “inactive” in each case.
Turning to `CNCCC(c1cccs1)c1ccc(O)c2ccccc12` (centres undefined), the Potency entry in the experiment with Tov-21-G and with Tov112D was “inactive” each time.
Turning to `COC(=O)c1cc(Br)cnc1N1CCC(NC2CCCCC2)C(O)C1` (centres undefined), the Potency result in the experiment on Tov-21-G and with Tov112D was “inactive” each time.
For the compound `COc1ccc(CCc2nc3cc(-c4c(C)noc4C)ccc3n2CC(C)N2CCOCC2)cc1Cl` (centres undefined), the Potency result in the experiment with Tov-21-G and in the experiment with Tov112D was “inactive” each time.
Regarding `C[C@@H](NC(=O)[C@H](O)c1cc(F)cc(F)c1)C(=O)N[C@@H]1C(=O)N(C)c2ccccc2-c2ccccc21`, the Potency result in the experiment with Tov-21-G and in the experiment on Tov112D was “inactive” in each case.
Turning to `C/C(=C\CCC(C)C1=CCC2(C)OC3=C(CC12)C(=O)C(O)CC3)CO` (centres undefined), the Potency entry with Tov-21-G and with Tov112D was “inactive” each time.
`CC1(C)CC[C@]2(C(=O)O)CC[C@]3(C)C(=CCC4[C@@]5(C)C[C@@H](O)[C@H](O)[C@@](C)(CO)C5CC[C@]43C)[C@@H]2[C@@H]1O` (some centres undefined): the Potency entry in the experiment on Tov-21-G and in the experiment on Tov112D was “inactive” throughout.
On to `O=C(c1c(F)ccc(NS(=O)(=O)N2CC[C@@H](F)C2)c1F)c1c[nH]c2ncc(-c3cnc(C4CC4)nc3)cc12`, for which, in the experiment on Tov-21-G, the Potency is 11.2 µM (active). Further, the Potency entry in the experiment on Tov112D is “inactive”.
For `C=C(C)[C@@H]1CC[C@]2(C(=O)O)CC[C@]3(C(=O)O)[C@H](CCC4[C@@]5(C)CCC(=O)C(C)(C)C5CC[C@]43C)C12` (some centres undefined), in that order: “inactive” and “inactive”.
The corresponding values for `CCN1C(C)(C)CC(Oc2ccc(C(=O)Nc3ccc(NC(=O)Nc4cc(C(C)(C)C)on4)cc3)nc2)CC1(C)C` are “inactive” and “inactive”.
